Laboratory results from PubChem BioAssay (EPA / NIEHS).
Results filed as inconclusive are left out. The source made the active and inactive calls. The calls were made as follows: active = hit-call score of the fitted dose curve at least 0.9, where 1 is the maximum; inconclusive = response in the unintended direction; inactive = score below 0.9.

These compounds were tested on sulfotransferase (SULT2A), SULT2A1 (gene 6822) (assay: CLD_SULT2A_48hr: CellzDirect (CLD) Gene Expression Assay for sulfotransferase (SULT2A) at 48 hours (AID 2283710);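 also: hits raise SULT2A1 transcript above the 0.2% DMSO vehicle baseline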).
Description: CLD_48hr is a cell-based, multiplexed-readout assay that uses hepatocyte, a human liver primary cell, with measurements taken at 48 hours after chemical dosing in a 96-well plate.CLD_SULT2A_48hr is one of 16 assay component(s) measured or calculated from the CLD_48hr assay. It is designed to make measurements of mRNA induction, a form of inducible reporter, as detected with chemiluminescence signals by Quantitative Nuclease Protection Assay (qNPA) technology.Data from the assay component CLD_SULT2A_48hr was analyzed at the endpoint, CLD_SULT2A_48hr, in the positive analysis fitting direction relative to DMSO as the negative control and baseline of activity. Using a type of inducible reporter, gain-of-signal activity can be used to understand changes in the reporter gene as they relate to the gene SULT2A1. Furthermore, this assay endpoint can be referred to as a primary readout. To generalize the intended target to other relatable targets, this assay endpoint is annotated to the transferase intended target family, where subfamily is sulfotransferase.
Human hepatocyte cultures were treated daily for two consecutive days with fresh dosing solutions containing appropriate concentrations of the 320 ToxCast chemicals (chemical identities were blinded to CellzDirect and other ToxCast collaborators), vehicle control (0.2% DMSO), and positive control inducers as summarized in Table 1. Due to the large number of treatment groups and chemicals examined, the ToxCast chemicals were divided into two groups (spanning two independent cultures of hepatocytes from separate donor preparations (Hu778: ToxCast plates 1 and 2; Hu776: ToxCast plates 3 and 4). Each preparation of human hepatocyte cultures was treated with respective vehicle control, medium only control, set of six positive controls/reference chemicals for the five hepatic receptor pathways, and a subset of eight of the ToxCast chemicals (indoxacarb, pyrithiobac-sodium, norflurazon, cyhalofop-butyl, methomyl, thiram, acetochlor, and propiconazole). These replicate data, coupled with internal replicates designed within the blinded ToxCast chemical library, provided additional data to evaluate interindividual differences between hepatocyte preparations and their potential impact on chemical profiles.Cell morphology and integrity were evaluated using phase-contrast microscopy as an indicator of hepatocyte cell health (Tyson & Green, 1987). Cultures for each treatment group (i.e., media, vehicle [0.2% DMSO], positive control inducers [multiple concentrations], and the ToxCast chemicals [multiple concentrations]) were observed and cell morphology was assessed relative to vehicle control cultures at each harvest time point (0, 6, 24, or 48 h). […] Images were evaluated at the conclusion of the study to assess changes in cell integrity and account for the effects of chemical exposure on uncharacteristic changes in concentration-dependent gene expression profiles. The results from these determinations of apparent cytotoxicity were annotated (yes/no) alongside the corresponding qNPA data for reference.At the conclusion of each treatment period, hepatocyte cultures (96-well) were washed with 1 volume of HBSS, lysed by addition of 25 ul ArrayPlate lysis buffer (HTG, Tucson, AZ), and 70 ul/well of Denaturation Oil, denatured by incubation at 95C for 10 min, and frozen at approximately -70C until analysis by nuclease protection assay (qNPA) (Roberts et al., 2007). For qNPA analysis, cell lysates were thawed at 50C for approximately 30 min, qNPA probes were added, and samples were incubated at 95C for 10 min to begin the detection process by denaturing the target RNA, dissociating the duplexes and secondary structure hybridization. At the conclusion of the hybridization period, S1 nuclease reagent was added to each sample to digest all nonprotected nucleotides at 50C for 60-90 min. […]

Compound	outcome	AC50
CCOC(=O)NCCOc1ccc(Oc2ccccc2)cc1	inactive	–
Cc1nn(C)c(Oc2ccccc2)c1C=NOCc1ccc(C(=O)OC(C)(C)C)cc1	inactive	–
CCN(Cc1c(F)cccc1Cl)c1c([N+](=O)[O-])cc(C(F)(F)F)cc1[N+](=O)[O-]	inactive	–
CC(C)(c1ccc(O)cc1)c1ccc(O)cc1	inactive	–
OB(O)O	inactive	–
CC(C)(C)[C@@H](O)[C@@H](Cc1ccc(Cl)cc1)n1cncn1	inactive	–
COCCO	inactive	–
COC(=O)c1ccc(CNS(C)(=O)=O)cc1S(=O)(=O)NC(=O)Nc1nc(OC)cc(OC)n1	inactive	–
C#CCOC(=O)[C@@H](C)Oc1ccc(Oc2ncc(Cl)cc2F)cc1	inactive	–
CCCN(CCC)C(=O)SCC	inactive	–
CCCOC(=O)c1ccc(C(=O)OCCC)nc1	inactive	–
CCC(C)OC(=O)N1CCCCC1CCO (centres undefined)	inactive	–
COc1c(Cl)ccc(Cl)c1C(=O)O	inactive	–
CCOC(=O)[C@H](C)Oc1ccc(Oc2nc3ccc(Cl)cc3o2)cc1	inactive	–
COC(=O)c1ccc(I)cc1S(=O)(=O)NC(=O)Nc1nc(C)nc(OC)n1	inactive	–
CSC(=O)c1cccc2nnsc12	inactive	–
COC(=O)c1c(Cl)nn(C)c1S(=O)(=O)NC(=O)Nc1nc(OC)cc(OC)n1	inactive	–

Compound	outcome	AC50
COC(=O)c1ccccc1C(=O)O	inactive	–
CC1(C)C(C=C(Cl)Cl)C1C(=O)OCc1cccc(Oc2ccccc2)c1 (centres undefined)	inactive	–
CCSC(=O)N(CC(C)C)CC(C)C	inactive	–
CCCOC(=O)NCCCN(C)C	inactive	–
CCCN(CCC)c1c([N+](=O)[O-])cc(C(F)(F)F)c(N)c1[N+](=O)[O-]	inactive	–
CCCCOC(=O)C(C)Oc1ccc(Oc2ccc(C(F)(F)F)cn2)cc1 (centres undefined)	inactive	–
CCNc1nc(N)nc(Cl)n1	inactive	–
CCN(CC)C(=O)c1cccc(C)c1	inactive	–
c1ccc(Nc2ccccc2)cc1	–	3.48 µM (active)
CCOC(=O)C(C)Oc1ccc(Oc2cnc3cc(Cl)ccc3n2)cc1 (centres undefined)	inactive	–
CCOC(=O)C(C)Oc1ccc(Oc2nc3ccc(Cl)cc3o2)cc1 (centres undefined)	inactive	–
CCCCC(CC)CN1C(=O)C2C3C=CC(C3)C2C1=O (centres undefined)	–	20 µM (active)
CCOC(=O)COc1cc(-n2ncc(C(F)(F)F)c(C)c2=O)c(F)cc1Cl	inactive	–
CCC(O)=C1C(=O)CC(C(=O)O)CC1=O (centres undefined)	inactive	–
CCCCOCCOCCOCc1cc2c(cc1CCC)OCO2	–	12 µM (active)
CCCCC(CC)COC(=O)c1ccccc1C(=O)O (centres undefined)	inactive	–
COC(=O)CSc1cc(N=c2sc(=O)n3n2CCCC3)c(F)cc1Cl	inactive	–
